Test results reported in PubChem BioAssay AID488969 (Vanderbilt High Throughput Screening Facility, 2010).
The full ranking holds about 110,000 compounds; the median of “z-score” is about -0.1, and the highest 2% start at about 2. The entries come from a sample that favours the highest values as a whole. The source made the active and inactive calls.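 Rule for the calls: active = z-score in the third read window above 3 or below -3; inactive = the rest.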

biological target: Metabotropic glutamate receptor 8 (Rattus norvegicus) (UniProt P70579); experiment: rat mGluR8 modulators via GIRK flux, primary screen, cell-based, thallium flux, HTS (AID 488969); details: HEK293 rat mGluR8, GIRK (G protein-gated inwardly rectifying potassium channel) thallium flux, FluoZin2; at 10 µM; stronger effect = higher value; submaximal glutamate (EC20) added with thallium
Sequence (P70579 whole entry, looked up): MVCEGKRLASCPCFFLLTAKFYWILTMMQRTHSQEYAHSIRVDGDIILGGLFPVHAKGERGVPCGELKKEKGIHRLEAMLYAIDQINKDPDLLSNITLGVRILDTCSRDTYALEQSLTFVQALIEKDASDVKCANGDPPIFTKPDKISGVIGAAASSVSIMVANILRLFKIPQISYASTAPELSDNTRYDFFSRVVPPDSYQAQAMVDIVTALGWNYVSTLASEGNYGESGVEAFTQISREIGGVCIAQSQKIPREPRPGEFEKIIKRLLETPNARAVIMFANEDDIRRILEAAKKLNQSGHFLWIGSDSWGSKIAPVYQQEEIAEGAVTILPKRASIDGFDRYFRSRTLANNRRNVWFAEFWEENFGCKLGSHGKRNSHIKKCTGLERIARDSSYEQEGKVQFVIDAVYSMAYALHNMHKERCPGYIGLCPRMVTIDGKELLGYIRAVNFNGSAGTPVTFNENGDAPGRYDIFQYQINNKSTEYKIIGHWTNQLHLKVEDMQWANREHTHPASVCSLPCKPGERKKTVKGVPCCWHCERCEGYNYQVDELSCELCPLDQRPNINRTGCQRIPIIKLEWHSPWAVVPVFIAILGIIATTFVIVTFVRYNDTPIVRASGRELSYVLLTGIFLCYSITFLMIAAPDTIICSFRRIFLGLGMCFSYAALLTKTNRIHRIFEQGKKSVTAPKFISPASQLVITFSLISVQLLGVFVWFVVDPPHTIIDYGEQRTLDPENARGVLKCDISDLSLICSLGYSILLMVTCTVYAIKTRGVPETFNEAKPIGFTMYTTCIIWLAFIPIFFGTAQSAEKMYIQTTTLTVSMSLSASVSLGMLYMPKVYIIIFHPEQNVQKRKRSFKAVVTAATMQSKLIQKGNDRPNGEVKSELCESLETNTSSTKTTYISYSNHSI

Row | SMILES | z-score
1 | O=C(COC(=O)Cc1cccc2ccccc12)Nc1ccccc1-c1ccccc1 | -0.174
2 | O=C(c1ccc(F)cc1)N1CCN(c2ncccn2)CC1 | -0.204
3 | O=C(Nc1cccc(F)c1)c1ccccc1-c1ccccc1 | -0.369
4 | Cc1cc([N+](=O)[O-])c(C(C)(C)C)cc1N | 1.32
5 | Nc1[nH]n2c(=O)c3c(nc2c1N=Nc1ccc(Cl)cc1)CCCC3 | -1.09
6 | CCCN1CNC(=S)N(CC2CCCO2)C1 (stereo not given) | 0.136
7 | Cc1ccc(-n2cc(-c3ccc([N+](=O)[O-])cc3)[nH]c2=S)c(C)c1 | 2.99
8 | CC(C)Cn1cnc2c(c(-c3ccccc3)c(-c3ccccc3)n2Cc2ccco2)c1=N | 3.58 (active)
9 | COc1ccc(CC(=O)N/N=C/c2cccn2-c2ccc([N+](=O)[O-])cc2)cc1OC | -0.892
10 | O=c1c(O)c(-c2cccs2)oc2ccccc12 | 17.2 (active)
11 | CC(C)[C@H](NC(=O)c1ccccc1)C(=O)N1CCc2ccccc21 | -0.0295
12 | CCOC(=O)C1=C(C)N(c2ccc(OC)cc2)C(=O)/C1=C\c1cccs1 | -0.132
13 | CCn1c(=NC(=O)CSC(C)=O)sc2cc(F)ccc21 | 0.658
14 | S=c1[nH]nc(-c2ccc(Br)o2)n1Cc1ccccc1 | 3.42 (active)
15 | O=C(Cc1ccc(Cl)cc1)Nc1cccc(S(=O)(=O)Nc2ccccc2F)c1 | 0.371
16 | CC1CCCC(n2c(=S)[nH]c3ccccc3c2=O)C1C (stereo not given) | 9.07 (active)
17 | O=C(NC(=S)Nc1ccc(Oc2ccccc2)cc1)c1ccc(Cl)cc1 | 1.23
18 | O=C(NCc1cc(C(F)(F)F)cc(C(F)(F)F)c1)C1CC(c2c(Cl)cccc2Cl)=NO1 (stereo not given) | -0.111
19 | COCCCNCCOCCSc1ccc(Cl)cc1 | 0.918
20 | CCCCC(=O)Nc1ncc2c(n1)CC(C)(C)CC2=O | 6.64 (active)
21 | CCOC(=O)Cc1csc(NC(=O)C2C3C=CC(C3)C2C(=O)O)n1 (stereo not given) | -0.0933
22 | O=C(N/N=C/c1cccs1)C1COc2ccccc2O1 (stereo not given) | 0.238
23 | NNc1nc2c(F)cc(F)cc2s1 | -0.193
24 | Cc1ccc2c(c1)N(Cc1ccncc1)C(=O)C(C)O2 (stereo not given) | 0.33
25 | O=C(NCC(=O)N(CC1CCCO1)C(C(=O)NC1CCCCC1)c1ccc(F)cc1)c1ccco1 (stereo not given) | 0.579

Row | SMILES | z-score
26 | Cc1cccc(NC(=O)CN2C(=O)N/C(=C/c3ccc(C)o3)C2=O)c1 | 0.0879
27 | CCCn1nc(CC(=O)OCC)c2ccccc2c1=O | 0.73
28 | Cc1cccc(N=C2NC(=O)CS2)c1 | 0.297
29 | O=C(Nc1nccs1)C1C2/C=C\CCCCC21 (stereo not given) | 0.175
30 | O=c1c2c(n3nnnc3n1Cc1ccccc1)-c1ccccc1CC21CCCC1 | 0.0259
31 | Cc1cccc(C(=O)NCC2CCCO2)c1 (stereo not given) | 2.21
32 | O=C(Nc1cc(C(F)(F)F)ccc1F)C1CCC1 | 0.411
33 | CCN=c1scc(C)n1/N=C/c1ccsc1 | -0.0195
34 | COCCNC(=O)c1cc2c(=O)n(C)c3ccccc3c2n1C | -0.524
35 | COc1ccc(S(=O)(=O)Cc2ccc(C(=O)NCc3cccnc3)o2)cc1 | -0.0868
36 | CCCCOc1ccc(C(C)NC(=O)CCS(=O)(=O)Cc2ccccc2Cl)cc1 (stereo not given) | 0.131
37 | CCc1nc2ccccc2[nH]1 | 0.00543
38 | Cc1cccc(NC(=S)N2CCC(C(=O)c3ccc(F)cc3)CC2)c1C | 5.76 (active)
39 | NC1=NC2(CCCCC2)N(c2cccc(Cl)c2)C(N)=N1 | 0.453
40 | CCCCN(CCCC)S(=O)(=O)c1ccc2[nH]c(=O)[nH]c2c1 | -0.144
41 | CCc1ccccc1NC(=S)N1CCC(C(=O)c2ccc(F)cc2)CC1 | 0.202
42 | Cc1ccc(Cl)cc1NC(=S)NCc1cccn1C | 6.81 (active)
43 | CCCCNC(=O)C1CCCNC1=O (stereo not given) | 0.0768
44 | CC(=O)c1c(C)nc2ccccc2c1N | 0.205
45 | CC(C)NC(=S)NC(=O)c1ccc(-c2ccccc2)cc1 | 0.201
46 | O=C(COc1cccc2ccccc12)NNC(=O)CSCCO | -0.199
47 | O=C(NC(=S)N1CCc2ccccc21)c1ccccc1 | 7.58 (active)
48 | Cn1c(N2CCOCC2)nc2c1c(=O)n(Cc1ccc(Cl)cc1)c(=O)n2C | -0.42
49 | COc1ccc(-c2nc(-c3cccc(C)c3)[nH]c(=O)c2C#N)cc1 | -0.296
50 | COc1ccc(C(=O)N2CCN(C3CCC(c4ccccc4)CC3)CC2)cc1OC (stereo not given) | -1.61

Row | SMILES | z-score
51 | Cc1cc(C)c2c(N=NN3CCCCC3)[nH]nc2n1 | -0.0999
52 | O=C(CN1C(=O)/C(=C/c2ccccc2F)Oc2ccccc21)N1CCN(c2ccccn2)CC1 | 6.44 (active)
53 | C=CCn1c(-c2ccc(S(=O)(=O)N3CCOCC3)cc2)csc1=Nc1ccccc1 | 0.017
54 | COC(=O)C1CCCN1S(=O)(=O)c1ccc2ccccc2c1 (stereo not given) | 2.41
55 | CCOC(=O)N/N=C(C)/C=C/c1ccco1 | 0.31
56 | O=C(O)[C@H]1CCCC[C@H]1C(=O)NCCc1ccccc1 | 0.402
57 | O=C(CSc1nnc(-c2cnccn2)n1Cc1ccco1)c1ccccc1 | 2.15
58 | CCOC(=O)c1sc(NC(=S)NC(=O)c2ccccc2Cl)c(C(=O)OCC)c1C | 0.214
59 | COc1ccc(/C=N/NC(=O)c2nc(-c3ccccc3)cc(-c3ccccc3)n2)cc1OC | 0.42
60 | CC(C)(C)OC(=O)COc1cc(OCC(=O)OC(C)(C)C)c2c(=O)cc(-c3ccccc3)oc2c1 | -0.331
61 | CCNCc1cc(Br)c(OCC(=O)Nc2ccccc2)c(OC)c1 | 1.18
62 | O=C(CNC(=O)c1cccs1)NC1=NCCS1 | 0.647
63 | CCC1Cc2c(nc3c4c(nc(N5CCOCC5)c(C#N)c24)NC(C)=N3)O1 (stereo not given) | -0.387
64 | Cc1nn(-c2ccccc2)c(N)c1C1(O)C(=O)N(C(C)C)c2ccccc21 (stereo not given) | 0.371
65 | CC(=O)Nc1ccc2nc(C)n(Cc3ccc(Cl)cc3)c(=O)c2c1 | -0.376
66 | Cc1cccc(-n2cc[nH]c2=S)c1 | 0.0616
67 | Cc1ccc(C)c(/C=N/NC(=S)NCCc2ccccc2)c1 | 1.17
68 | Cc1cc2c(cc1C)C(=O)NC(C)(C)C2 | 5.66 (active)
69 | O=C(c1ccc(O)cc1)c1ccc(Cl)cc1 | -0.563
70 | COC(=O)c1ccccc1NC(=S)NC(NC(=O)COc1ccccc1)C(Cl)(Cl)Cl (stereo not given) | -0.203
71 | O=C(NC(=S)Nn1cnc2c(cnn2-c2ccccc2)c1=O)c1ccccc1 | -0.101
72 | O=c1c2c(nc3c(-c4ccc(Cl)cc4)c[nH]n13)CCCC2 | 12 (active)
73 | S=c1[nH]nc(-c2ccc3ccccc3n2)n1-c1ccc(Cl)cc1 | 0.934
74 | CCOC(=O)c1c(NC(=O)CNCCOC)sc2c1CCCC2 | -1.06
75 | O=C(Nc1ccc(Cl)cc1)C1CCC(=O)N1Cc1ccccc1Cl (stereo not given) | 0.406
